These results are taken from PubChem BioAssay (NCATS).

Inconclusive results are not listed. A number with no mark means an inactive call. The source made the active and inactive calls. Calls come from the whole dose curve; as a rule, active = well fitted curve in the direction sought with a large enough effect; inconclusive = small, poorly fitted or top-dose-only effect, or another doubt; inactive = no such curve, though single readings can be large; an effect the other way counts as inactive or inconclusive.

For assay [1], the system named is CRL-7250. Description: Cytotoxic Profiling of Annotated Libraries Using Quantitative High-Throughput Screening (AID 1296008). For max response: % is set by controls: 0 for no effect and ±100 for the full control effect. Note: nearly all actives have a fitted effect of over 60% in size. Note: potency is the fitted concentration of half-maximal effect. Particulars: Five cell lines viability, CellTiter-Glo ATP luminescence, 48-72 h; max response: active compounds read low. The gist of the method:
(§1)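 Cytotoxicity was measured as CellTiter-Glo ATP luminescence, read after 10 min at room temperature. Compound treatment of the cells lasted 48 or 72 hr at 37 degrees Celsius in a qHTS format.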

The test system of assay [2] is HEK293. The description is as above. Particulars: Five cell lines viability, CellTiter-Glo ATP luminescence, 48-72 h; max response: active compounds read low. The gist of the method: as §1
The subject of assay [3] is HaCat. The assay is described as above. To be noted: Five cell lines viability, CellTiter-Glo ATP luminescence, 48-72 h; max response: active compounds read low. The gist of the method:
as §1

In assay [4] the test system is KB-3-1. The assay is described as above. Particulars: Five cell lines viability, CellTiter-Glo ATP luminescence, 48-72 h; max response: active compounds read low. A digest of the protocol:
as §1

Assay [5] has as its system NIH3T3. The assay is described as above. To be noted: Five cell lines viability, CellTiter-Glo ATP luminescence, 48-72 h; max response: active compounds read low. A digest of the protocol: as §1
Assay [6] has as its system HACAT. Description: qHTS assay to identify novel small-molecules to repurpose for Merkel cell carcinoma treatment (AID 1296009). Note: nearly all actives have a fitted effect of over 60% in size. Particulars: MCC and control cell lines, CellTiter-Glo viability, 72 h; at 44.8 µM (top of the series) unless noted. The gist of the method:
(§2)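 Cell viability measured by CellTiter-Glo following 72 hr compound treatment at 37 degree celsius, with NPC and MIPE libraries tested in 8- and 11-point concentration series.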

The test system of assay [7] is NIH3T3. The description is as above. To be noted: MCC and control cell lines, CellTiter-Glo viability, 72 h; at 44.8 µM (top of the series) unless noted. The gist of the method:
as §2

In assay [8] the test system is C33A. Put plainly: Primary qHTS to identify gynecologic anti-cancer compounds using libraries of approved drugs and bioactive compounds (AID 1345084). Note: % is set by controls: 0 for no effect and ±100 for the full control effect; nearly all actives have a fitted effect of over 55% in size. Particulars: Gynecologic cancer cell panel viability, ATPlite luminescence, 48 h; series mostly up to 57.5 µM. A digest of the protocol:
(§3)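 In this quantitative HTS, cell killing is estimated from loss of ATP-dependent luciferase light. Cells see five compound concentrations over a 48 h exposure.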

Assay [9] relates to CAOV3. The assay is described as above. Particulars: Gynecologic cancer cell panel viability, ATPlite luminescence, 48 h; series mostly up to 57.5 µM. The gist of the method: as §3
In assay [10] the test system is CASKI. Described as above. Particulars: Gynecologic cancer cell panel viability, ATPlite luminescence, 48 h; series mostly up to 57.5 µM. A digest of the protocol: as §3
Assay [11] concerns Es-2. Described as above. Particulars: Gynecologic cancer cell panel viability, ATPlite luminescence, 48 h; series mostly up to 57.5 µM. A digest of the protocol:
as §3

Assay [12] has as its system HeLa. The assay is described as above. Particulars: Gynecologic cancer cell panel viability, ATPlite luminescence, 48 h; series mostly up to 57.5 µM. The gist of the method:
as §3

The test system of assay [13] is Hek293T. Described as above. Particulars: Gynecologic cancer cell panel viability, ATPlite luminescence, 48 h, control line for the selectivity index; series mostly up to 57.5 µM. The gist of the method:
as §3

The test system of assay [14] is JEG-3. Described as above. To be noted: Gynecologic cancer cell panel viability, ATPlite luminescence, 48 h; series mostly up to 57.5 µM. A digest of the protocol:
as §3

The test system of assay [15] is OV90. Described as above. Particulars: Gynecologic cancer cell panel viability, ATPlite luminescence, 48 h; series mostly up to 57.5 µM. A digest of the protocol:
as §3

Consider `COC(=O)c1ccccc1O[C@@H]1O[C@H](CO[C@@H]2OC[C@@H](O)[C@H](O)[C@H]2O)[C@@H](O)[C@H](O)[C@H]1O`, for which the figures for the max response in assay [1], in assay [2] and in assay [4] were 0.973%, 4.14% and -2.26%, respectively. In addition, the molecule was called inactive in [3], in [5] and in assay [10]. In addition, the outcome in assay [6] and in [7] was “inactive [at 17.4 µM]” each time. The Potency result in assay [8], in assay [9], in assay [11], in assay [12], in [13] and in assay [14] was “inactive” each time. Also, the Potency result in [15] is “inactive”.

`O=C(NC1CCN(CC(F)(F)F)CC1)c1ccc(-c2cccc(F)c2)nc1`: the outcome in assay [1], in assay [3], in assay [5], in assay [6], in assay [7] and in [10] was inactive. Further, the figures for the max response in assay [2] and in assay [4] were -11% and -3.14%, respectively. The Potency result in assay [8], in [9], in assay [11], in assay [12], in assay [13] and in [14] was “inactive” each time. For the same molecule, the Potency result in [15] was “inactive”.

In the case of `C[C@@H]1O[C@@H](O[C@H]2[C@H](OC(=O)[C@]34CCC(C)(C)C[C@H]3C3=CCC5[C@@]6(C)C[C@@H](O)[C@@H](O)[C@@](C)(CO)C6[C@H](O)C[C@@]5(C)[C@]3(C)CC4)OC[C@H](O)[C@@H]2O)[C@H](O)[C@H](O)[C@H]1O[C@@H]1OC[C@@H](O)[C@H](O[C@H]2O[C@H](C)[C@@H](O)[C@H](O)[C@@H]2O)[C@H]1O` (stereo not given in full), the max response in assay [1] is 1.4%; in assay [2] it was -0.607%; in assay [4] it was 8.34%. For the same molecule, the outcome in [3] and in [5] was inactive. Besides, the outcome in assay [6] and in assay [7] was “inactive [at 9.27 µM]” throughout. Besides, the activity change, negative = cytotoxicity in assay [8] was -5.04% [at 11.6 µM]; in [9], 7.19% [at 11.6 µM]; in assay [10], 15.8% [at 11.6 µM]; in assay [11] it was 6.09% [at 11.6 µM]; in assay [12], 13.1% [at 11.6 µM]; in [13], -1.53% [at 11.6 µM]. Also, the activity change, negative = cytotoxicity in assay [14] is 3.24% [at 11.6 µM]; in [15] it was 9.69% [at 11.6 µM].

In the case of `COc1cc(/C=C/CO[C@@H]2O[C@H](CO)[C@@H](O)[C@H](O)[C@H]2O)cc(OC)c1O[C@@H]1O[C@H](CO)[C@@H](O)[C@H](O)[C@H]1O`, the max response in assay [1] was -7.94%; in assay [2], -7.31%. Further, the call in assay [3], in assay [4], in [5] and in assay [10] was inactive. Moreover, the outcome in assay [6] and in assay [7] was “inactive [at 17.4 µM]” throughout. Besides, the Potency entry in assay [8], in assay [9], in assay [11], in assay [12], in assay [13] and in assay [14] was “inactive” each time. Also, the Potency entry in assay [15] is “inactive”.

As for `CC1(C)[C@H]2C[C@H](C/C=C\CCCC(=O)O)[C@@H](NC(=O)c3csc4ccc(O)cc34)[C@@H]1C2`, the max response in [1] is -1.76%; in assay [2], 4.16%. The result in assay [3], in assay [4], in assay [5], in assay [6], in [7] and in assay [10] was inactive. The Potency entry in assay [8], in assay [9], in assay [11], in assay [12], in [13] and in [14] was “inactive” throughout. The Potency result in assay [15] is “inactive”.

As for `Fc1ccc(-c2c3cccc(C(F)(F)F)c3nn2Cc2ccc(F)cc2Cl)cc1`, the max response is -3.03% in assay [1], 0.746% in assay [2] and -3.04% in [4]. Also, the outcome in [3], in [5], in [6], in [7] and in assay [10] was inactive. Further, the Potency result in [8], in assay [9], in assay [11], in assay [12], in assay [13] and in [14] was “inactive” each time. Also, the Potency entry in [15] is “inactive”.

Regarding `Nc1c(-c2ccccc2)nc(Cl)c2c(O)n[nH]c(=O)c12`, the call in assay [1], in [3], in assay [5], in assay [6], in assay [7] and in [10] was inactive. Also, the values for the max response in assay [2] and in [4] were -7.38% and 9.61%, respectively. The Potency result in assay [8], in assay [9], in assay [11], in [12], in assay [13] and in [14] was “inactive” throughout. Also, the Potency entry in [15] was “inactive”.

As for `COc1ccccc1CN[C@H]1CCCN[C@H]1c1ccccc1`, the outcome in [1], in [3], in assay [5], in [6], in assay [7] and in assay [10] was inactive. Moreover, the max response in assay [2] is -1.91%; in assay [4], 1.76%. The Potency result in assay [8], in assay [9], in assay [11], in assay [12], in assay [13] and in [14] was “inactive” each time. Besides, the Potency result in assay [15] is “inactive”.

Regarding `C=C[C@]1(C)C[C@@H](OC(=O)CSC2C[C@H]3CC[C@@H](C2)N3C)[C@]2(C)[C@H](C)CC[C@]3(CCC(=O)[C@H]32)[C@@H](C)[C@@H]1O` (stereo not given in full), the max response in assay [1] was -0.484%; in [4] it was -17.7%. Also, the Potency in assay [2] was 1460 nM (active). Further, the outcome in assay [3], in [5], in assay [6], in assay [7] and in [10] was inactive. The Potency result in assay [8], in [9], in assay [11], in assay [12], in [13] and in assay [14] was “inactive” each time. The Potency entry in assay [15] is “inactive”.
